Screening data: PubChem, National Center for Advancing Translational Sciences (NCATS)
Compounds with a hit are over-represented: about 2.4% of the library has one in this group of screens.
D2 ag-1: D2 dopamine receptor (human) agonism; P14416; HEK293 T-REx D2 cells, calcium flux agonist mode; activation, % at 2 µM; hit rate 0.53% among 340,000;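 active = activation over 3 SD above normal in the single-dose calcium agonist read, cut at about 30% in these data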; note: 0% is about no effect
Target sequence (P14416 whole entry, looked up): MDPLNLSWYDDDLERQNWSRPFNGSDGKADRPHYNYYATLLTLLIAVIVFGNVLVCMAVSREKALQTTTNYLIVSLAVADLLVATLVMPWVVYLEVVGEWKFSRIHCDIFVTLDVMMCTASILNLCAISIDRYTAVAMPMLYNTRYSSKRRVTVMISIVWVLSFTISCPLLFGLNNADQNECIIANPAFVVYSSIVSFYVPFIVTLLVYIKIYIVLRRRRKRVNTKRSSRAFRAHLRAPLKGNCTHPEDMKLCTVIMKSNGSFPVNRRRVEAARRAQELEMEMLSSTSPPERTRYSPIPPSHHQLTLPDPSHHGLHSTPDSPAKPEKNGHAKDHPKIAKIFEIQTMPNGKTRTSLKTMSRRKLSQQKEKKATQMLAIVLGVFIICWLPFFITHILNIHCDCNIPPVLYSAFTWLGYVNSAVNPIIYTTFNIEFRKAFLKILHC
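HEK293 Trex D2 cells, tetracycline-induced, o/n 30 C 5% CO2; no-wash Ca dye, RT 30–90 min; 10-cycle baseline, 23 nl cpd added, kinetic Ca read 180 s; agonist hits = positive Ca response.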
D2 PAM-1: positive allosteric modulators of human D2 dopamine receptor. DiscoveRx D2 beta-arrestin cells, luminescence, 90 min; 100% = 57 uM dopamine signal. potentiation, % (concentration not given with the values). hit rate 0.23% among 360,000. AID 624464; in the data active = potentiation above about 50%; inconclusive = mostly about 30% to 49%
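D2 cells co-treated with compound plus 50 nM dopamine (EC20) for 90 min at 37 deg C to detect potentiation. Beta-arrestin recruitment was read as enzyme-fragment luminescence after 1 h at ambient temperature. Full response was set by 57 uM dopamine.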
D2 ag-2: human D2 receptor agonism in beta-arrestin assay; P14416; DiscoveRx PathHunter D2 beta-arrestin, luminescence, 90 min; 100% = 57 uM dopamine signal; activation, % (no concentration beside the values); hit rate 0.084% among 360,000; in the data active = activation above about 40%; inconclusive = between about 15% and that limit
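DiscoveRx PathHunter D2 beta-arrestin cells (2,100/well) attached overnight, then compound-stimulated 90 min at 37 C in HBSS/10 mM HEPES/0.1% Tween-20 buffer; beta-galactosidase complementation read by luminescence after 1 h at ambient temperature. Dopamine 57 uM final (EC100) as control.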
D2 PAM-2: positive allosteric modulators of human D2 dopamine receptor; P14416; HEK293 T-REx D2, calcium flux, EC20 dopamine potentiation; potentiation, % at 10 µM; hit rate 0.34% among 340,000;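 active = potentiation over 3 SD above the plate norm, cut at about 30% in these data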; note: 0% is about no effect
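Using a no-wash calcium dye in inducible, force-coupled HEK293 Trex cells expressing D2, we tracked fluorescence each second for 180 s after compound, then for 180 s after EC20 dopamine to detect augmented signalling.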
D2 antagonist: antagonizes the human D2 dopamine receptor; hit rate 2% among 340,000; inhibition, % at 10 µM; AID 485344; HEK293 TREx D2 cells, calcium flux, dopamine EC80; P14416; in the data active = inhibition above about 30%; inactive = below that, where a call was filed; note: 0% is about no effect
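Overnight-induced (tetracycline, 30 C) HEK293 T-REx cells carrying force-coupled D2 receive a no-wash calcium dye, then compound, then EC80 dopamine at 180 s; signals are read kinetically throughout.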
D3 arrestin ag: D3 receptor agonism confirmed, beta-arrestin readout; hit rate 4% among 2,300; DiscoveRx D3 beta-arrestin cells, luminescence, 90 min; Potency, µM (series often up to 76.9 µM), without a hit: top-dose activation, hits mostly activators; shares compounds with D2 ag-1; AID 720506;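 note: potency is the fitted concentration of half-maximal effect; 100% = dopamine control response; nearly all actives have a fitted effect of over 70% in size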
D2 ag-3: D2 receptor agonism, beta-arrestin counterscreen; shares compounds with D2 ag-1; hit rate 5.9% among 2,300; DiscoveRx PathHunter D2 beta-arrestin, luminescence, 90 min; response scale: percent relative to full dopamine signal; Potency, µM (highest dose often 76.9 µM), for inactives: at the highest dose activation, usual class: activators; note: potency is the fitted concentration of half-maximal effect; % of control where 0% means no effect; nearly all actives have a fitted effect of over 70% in size
Numbers without * were called inactive; ? = inconclusive; . = no result shown; ! = a repeat was not active. Unless noted, calls come from the whole dose curve; as a rule, active = well fitted activation curve with a large enough effect; inconclusive = small, poorly fitted or top-dose-only effect; inactive = flat fitted curve, though single readings scatter.

SMILES	D2 ag-1	D2 PAM-1	D2 ag-2	D2 PAM-2	D2 antagonist	D3 arrestin ag	D2 ag-3
O=C(CCN1CCN(c2ccccc2)CC1)NNC(=S)Nc1ccccc1Cl	54*	-24	7	-22	66*	-3%	3%
Cc1ccccc1C(=O)O/N=C(\c1ccccc1)c1ccccn1	77*	13	?	-24	72*	?	?
COc1cccc(C2=CC(=O)C[C@H](c3ccc(F)cc3)C2)c1	-1	-9	-3	12	3	-10%	-3%
COc1ccc(-c2oc3ncn4nc(-c5ccccc5Br)nc4c3c2-c2ccc(OC)cc2)cc1	1	.	.	-1	.	.	.
CC(=O)Nc1ccc(C(=O)OCCCOC(=O)c2ccc(NC(C)=O)cc2)cc1	76*	-13	-1	-14	15	-5%	-4%
O=C(c1cccs1)N1CCN(Cc2ccncc2)CC1	63*	3	14	-20	21	13%	?
COCCCNC(=O)C1CCN(S(=O)(=O)c2c(C)noc2/C=C\c2ccc(OC)cc2)CC1	1	-26	0	-2	9	.	.
CC(C)CC[n+]1ccccc1/C=C/c1ccc(N(C)C)cc1	10	-10	-2	11	5	10%	17%
COc1ccc([C@H]2CC(=O)C=C(c3ccc(OC)cc3OC)C2)cc1	1	5	-1	0	4	-7%	-1%
CN(Cc1c(C(=O)N/N=C/c2ccc(F)cc2)nnn1-c1nonc1N)C1CCCCC1	-1	-1	-3	-8	10	.	.
CCC(C)NC(=O)Cn1cc(S(=O)(=O)N2CCCC2)c(S(=O)(=O)N2CCCC2)c1 (stereo not given)	-1	1	-5	-3	9	.	.
c1ccc(-c2ccc(CN3CCN(c4ncccn4)CC3)cc2)cc1	79*	29	?	-32	118*	?	?
O=C(Cn1cc2c(n1)CCCC2)NCCCN1CCN(c2ccccc2F)CC1	18	-8	-1	-30	76*	-6%	3%
COc1ccccc1N1CCN(Cc2cc3c(cc2O)OCO3)CC1	75*	-18	0	-30	98*	-8%	9%
COc1cc(C2NC(=O)NC(C)=C2C(=O)OCc2ccc(C)cc2)cc(OC)c1OC (stereo not given)	0	-16	-6	-12	35*	-6%	-1%
C1=CC2CC1CC2CN1CCN(c2ccccc2)CC1 (stereo not given)	76*	?	?	-28	77*	7%	?
COc1ccccc1NC(=O)c1cccc(S(=O)(=O)N2CCN(Cc3ccccc3)CC2)c1	0	-67	-2	1	10	.	.
O=c1[nH]cc(NCCc2ccccc2)c(=O)[nH]1	38*	-3	0	-14	-19	11%	13%
O=C(CN1CCN(c2ccccc2)CC1)Nc1ccc2c(c1)OCCO2	56*	-35	14	-31	45*	15%	?
CCOC(=O)N1CCN(Cc2ccc3ccccc3c2)CC1	34*	-32	2	-6	21	-3%	26%
COc1ccc(NC(C)=O)cc1NC(=O)C1(c2cccs2)CCOCC1	-1	.	.	-5	.	.	.
Cc1nn(-c2ccccc2)c(C)c1/C=N/N1CCN(c2ccccn2)CC1	19	-2	9	2	16	?	17%
COc1ccccc1-c1cnc(C(O)c2ccc(Cl)c(Cl)c2)[nH]1 (stereo not given)	.	-9	-4	.	.	.	.
CCOC(=O)c1cccc(NC(=O)CCc2c(C)nn(-c3ccc(N4CCOCC4)nn3)c2C)c1	1	.	.	-6	.	.	.
O=C(c1cccc2ccccc12)N1CCC(N2CCN(c3ccccc3)CC2)CC1	77*	16	7	-22	75*	1.4µM*	?
SMILES	D2 ag-1	D2 PAM-1	D2 ag-2	D2 PAM-2	D2 antagonist	D3 arrestin ag	D2 ag-3
O=S(=O)(Nc1nc2ccccc2[nH]1)c1ccc2ccccc2c1	56*	-6	0	-19	1	-30%	0%
CCn1cc(C(=O)NCCCOC(C)C)c(=O)c2cc(S(=O)(=O)N(C)C3CCCCC3)ccc21	-1	.	.	0	.	.	.
COc1ccc(NC(=O)CCCNC(=O)c2ccc(Cl)cc2)cc1S(=O)(=O)N1CCOCC1	.	-3	-2	.	.	.	.
Cc1ncoc1C(=O)N1CCCC(N2CCN(c3ccccc3F)CC2)C1 (stereo not given)	36*	-26	-3	-12	1	-14%	-2%
CCOC(=O)N1CCC(N2CCCC(C(=O)c3ccccc3OC)C2)CC1 (stereo not given)	74*	10	?	-15	70*	-2%	?
CCc1nc2ccc(C(=O)NCCCn3ccnc3)cn2c1N(C)Cc1ccc(Cl)cc1	.	-7	-6	.	.	.	.
CC1(C)NC(=O)N(CC(=O)N2CCN(S(=O)(=O)c3cc(Cl)ccc3Cl)CC2)C1=O	.	2	-2	7	.	-9%	-3%
N/C(=N\OC(=O)c1ccc(Cl)cc1)c1ccccn1	1	16	15	4	-13	.	.
CCOC(=O)NN=C1CCC(c2ccccc2)CC1 (stereo not given)	.	-4	-4	.	.	.	.
COc1ccc(-c2cc(C(=O)NCc3ccc(F)cc3)c3c(-c4ccc(F)cc4)[nH]nc3n2)cc1OC	0	.	.	7	.	.	.
CC(C)c1ccc(OCC(O)CN2CCN(c3ccccc3)CC2)cc1 (stereo not given)	54*	-8	?	-26	78*	-4%	?
Cc1sc2nc(CSCC(=O)Nc3ccc(C(F)(F)F)cc3)[nH]c(=O)c2c1C	1	0	2	3	-17	-6%	-2%
CCOC(=O)c1sc2ncn(CC(=O)Nc3cccc(C)c3)c(=O)c2c1C	0	.	.	10	.	.	.
CN(C(=O)c1cccnc1)c1nnc(-c2ccccn2)s1	3	-6	-3	-3	16	.	.
O=C(CCc1ccccc1)NNC(=S)NCc1ccc(Cl)cc1	1	-7	0	8	-2	.	.
CN(C)c1ccc(C#Cc2ccc3cc(CCO)oc(=O)c3c2)cc1	-1	-5	-1	-4	-12	12%	3%
c1ccc(Cc2c[nH]c3ccccc23)cc1	0	-3	6	6	-6	.	.
